According to ChEMBL document CHEMBL3988442, “University of Dundee, Small-Polar-MMV Screening Library” (2021):
For some assays here: Measured potencies and affinities stand elsewhere.

Experiments:
Parameters in all cases: scale not given: direction of the effect not stated beside the values
[1] = molecular target: Protein translocase subunit SecA (Escherichia coli (strain K12)) (UniProt P10408); assay: Assay to Identify E. coli SecA ATPase Inhibitors; type: functional; details: 30 µM
[2] = molecular target: T1, Ubiquitin-activating enzyme e1, putative (Leishmania donovani (strain BPK282A1)) (UniProt E9BSI1); assay: Leishmania donovani Ubiquitin Activating Enzyme (LdE1); type: functional; details: 30 µM
T1 sequence (whole entry): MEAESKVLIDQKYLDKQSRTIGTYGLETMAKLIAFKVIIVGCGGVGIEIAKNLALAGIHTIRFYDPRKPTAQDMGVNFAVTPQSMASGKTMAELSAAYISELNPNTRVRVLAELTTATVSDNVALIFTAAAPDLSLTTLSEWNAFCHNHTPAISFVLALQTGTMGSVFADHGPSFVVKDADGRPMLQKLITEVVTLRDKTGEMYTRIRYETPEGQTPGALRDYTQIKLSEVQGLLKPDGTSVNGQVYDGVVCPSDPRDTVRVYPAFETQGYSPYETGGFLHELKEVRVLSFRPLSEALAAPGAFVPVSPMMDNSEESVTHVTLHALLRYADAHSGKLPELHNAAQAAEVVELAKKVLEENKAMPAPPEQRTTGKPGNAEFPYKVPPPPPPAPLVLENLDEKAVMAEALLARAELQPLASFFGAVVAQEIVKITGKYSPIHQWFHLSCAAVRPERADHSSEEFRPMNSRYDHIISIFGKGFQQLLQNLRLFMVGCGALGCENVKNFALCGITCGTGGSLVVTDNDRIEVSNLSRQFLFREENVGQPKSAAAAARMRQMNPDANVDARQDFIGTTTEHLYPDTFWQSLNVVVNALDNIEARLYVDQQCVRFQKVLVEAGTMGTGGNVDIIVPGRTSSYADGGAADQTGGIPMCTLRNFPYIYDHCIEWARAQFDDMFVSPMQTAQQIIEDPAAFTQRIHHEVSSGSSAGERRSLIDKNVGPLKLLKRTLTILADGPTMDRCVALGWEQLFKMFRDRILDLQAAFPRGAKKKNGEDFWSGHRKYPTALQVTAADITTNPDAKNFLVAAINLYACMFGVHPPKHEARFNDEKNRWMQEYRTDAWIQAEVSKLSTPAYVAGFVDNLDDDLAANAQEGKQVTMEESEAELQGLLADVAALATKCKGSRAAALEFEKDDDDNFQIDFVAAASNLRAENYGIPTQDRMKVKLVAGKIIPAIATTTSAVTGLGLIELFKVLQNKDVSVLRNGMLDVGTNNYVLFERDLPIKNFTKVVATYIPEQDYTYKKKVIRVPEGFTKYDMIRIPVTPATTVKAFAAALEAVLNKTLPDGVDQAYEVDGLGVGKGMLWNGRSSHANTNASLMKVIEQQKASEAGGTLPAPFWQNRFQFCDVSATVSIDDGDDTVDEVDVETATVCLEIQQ

[3] = molecular target: AMP-activated protein kinase, AMPK (Homo sapiens) (UniProt P54646+O43741+P54619+Q9UGJ0+Q9Y478+Q13131+Q9UGI9); assay: AMP-dependent Kinase enzyme assay. An in vitro enzyme assay that detects ADP turnover that is directly proportional to AMPK activity. This uses naive AMPK that is activated during the assay with MK-8722; type: functional; details: 30 µM
[4] = molecular target: Sialic acid-binding Ig-like lectin 9 (Homo sapiens) (UniProt Q9Y336); assay: Hs-Siglec9 ALPHAscreen SOP 20170721; details: 10 µM
Chain of Sialic acid-binding Ig-like lectin 9 (Homo sapiens) (Q9Y336 whole entry): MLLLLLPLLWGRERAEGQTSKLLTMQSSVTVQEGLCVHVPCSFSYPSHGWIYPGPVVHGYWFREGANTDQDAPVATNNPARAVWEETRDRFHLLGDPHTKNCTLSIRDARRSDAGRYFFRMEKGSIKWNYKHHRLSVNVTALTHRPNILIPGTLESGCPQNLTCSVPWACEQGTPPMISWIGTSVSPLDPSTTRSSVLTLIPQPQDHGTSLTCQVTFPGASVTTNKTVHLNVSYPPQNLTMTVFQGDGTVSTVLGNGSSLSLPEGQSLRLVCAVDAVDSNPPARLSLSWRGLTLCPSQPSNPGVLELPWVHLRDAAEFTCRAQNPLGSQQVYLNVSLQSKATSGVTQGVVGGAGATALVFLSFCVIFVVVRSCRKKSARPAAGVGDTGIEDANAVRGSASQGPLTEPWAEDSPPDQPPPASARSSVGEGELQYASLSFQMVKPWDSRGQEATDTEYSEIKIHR

[5] = system: Trypanosoma cruzi; assay: Trypanosoma cruzi phosphomannomutase and mannose-1-phosphate guanylyltransferase assay; type: functional; details: 10 µM
[6] = molecular target: T2, Arginase-2, mitochondrial (Homo sapiens) (UniProt P78540); assay: in vitro enzyme assay to detect the production of urea directly proportional to the activity of Arginase II; type: functional; details: 33.3 µM; further: in the data most compounds retested in dose-response had high values
T2 sequence (whole entry): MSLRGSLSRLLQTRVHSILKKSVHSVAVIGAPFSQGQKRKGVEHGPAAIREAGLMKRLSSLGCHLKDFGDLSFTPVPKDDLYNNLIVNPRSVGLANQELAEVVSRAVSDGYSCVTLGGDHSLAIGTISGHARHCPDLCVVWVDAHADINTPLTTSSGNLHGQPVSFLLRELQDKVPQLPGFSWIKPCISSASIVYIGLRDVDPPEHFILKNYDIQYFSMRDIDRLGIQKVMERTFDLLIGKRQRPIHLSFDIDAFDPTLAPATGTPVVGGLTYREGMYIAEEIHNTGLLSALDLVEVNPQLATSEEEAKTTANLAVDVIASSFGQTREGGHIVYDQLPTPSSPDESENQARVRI

[7] = molecular target: T3, Proteasome subunit beta (Trypanosoma cruzi) (UniProt O96673); assay: Trypanosoma cruzi proteasome chymotrypsin-like activity (TcProtChymo) assay.; further: in the data most compounds retested in dose-response had high values; type: functional; details: 9.37 µM
T3 sequence (whole entry): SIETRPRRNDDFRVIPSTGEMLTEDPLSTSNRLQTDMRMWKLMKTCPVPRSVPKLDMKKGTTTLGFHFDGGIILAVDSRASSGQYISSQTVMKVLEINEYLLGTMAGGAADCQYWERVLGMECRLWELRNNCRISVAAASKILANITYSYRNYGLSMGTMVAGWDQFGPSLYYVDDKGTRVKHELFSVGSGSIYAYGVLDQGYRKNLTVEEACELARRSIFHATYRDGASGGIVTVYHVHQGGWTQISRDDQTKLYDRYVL

[8] = organism: Homo sapiens; assay: To identify inhibition of the IFN signalling (Jak-Stat) pathway via expression of an eGFP reporter gene under the control of an IFN-stimulated response element (ISRE) containing MxA promoter.; type: functional; details: 30 µM
[9] = molecular target: T4, Tyrosyl-tRNA synthetase, putative (Trypanosoma cruzi (strain CL Brener)) (UniProt Q4DSP6); assay: Trypanosoma cruzi tyrosyl tRNA synthetase (TcYRS) _High Tyrosine SOP; type: functional; details: 30 µM; further: in the data most compounds retested in dose-response had high values
T4 sequence (whole entry): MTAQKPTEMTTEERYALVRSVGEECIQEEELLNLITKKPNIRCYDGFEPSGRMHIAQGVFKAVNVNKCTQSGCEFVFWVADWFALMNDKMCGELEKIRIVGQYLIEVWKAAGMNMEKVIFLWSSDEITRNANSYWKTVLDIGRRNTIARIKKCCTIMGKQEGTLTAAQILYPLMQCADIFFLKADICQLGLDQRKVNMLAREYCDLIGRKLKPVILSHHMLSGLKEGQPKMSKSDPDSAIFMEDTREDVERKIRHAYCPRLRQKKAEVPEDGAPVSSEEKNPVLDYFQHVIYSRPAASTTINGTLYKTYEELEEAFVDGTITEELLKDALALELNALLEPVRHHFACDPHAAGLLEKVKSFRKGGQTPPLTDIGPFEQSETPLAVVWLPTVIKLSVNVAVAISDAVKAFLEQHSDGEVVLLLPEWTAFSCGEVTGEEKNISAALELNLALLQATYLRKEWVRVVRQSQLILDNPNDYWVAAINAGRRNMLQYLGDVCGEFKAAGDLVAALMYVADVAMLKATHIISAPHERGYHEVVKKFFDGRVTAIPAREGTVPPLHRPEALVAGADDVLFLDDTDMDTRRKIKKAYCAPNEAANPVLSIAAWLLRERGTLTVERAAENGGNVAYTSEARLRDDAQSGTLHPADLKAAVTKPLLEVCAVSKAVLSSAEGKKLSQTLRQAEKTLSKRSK

[10] = molecular target: T4, Tyrosyl-tRNA synthetase, putative (Trypanosoma cruzi (strain CL Brener)); assay: Trypanosoma cruzi tyrosyl tRNA synthetase (TcYRS) SOP; type: functional; details: 30 µM
[11] = molecular target: Chromo domain-containing protein 1 (Saccharomyces cerevisiae (strain ATCC 204508 / S288c) (Baker's yeast)) (UniProt P32657); assay: ScCHD-1 Enzyme Inhibition Assay; type: functional; details: 30 µM; further: in the data most compounds retested in dose-response had high values
Chain of Chromo domain-containing protein 1 (Saccharomyces cerevisiae (strain ATCC 204508 / S288c) (Baker's yeast)) (P32657 whole entry, the tested form may be a part): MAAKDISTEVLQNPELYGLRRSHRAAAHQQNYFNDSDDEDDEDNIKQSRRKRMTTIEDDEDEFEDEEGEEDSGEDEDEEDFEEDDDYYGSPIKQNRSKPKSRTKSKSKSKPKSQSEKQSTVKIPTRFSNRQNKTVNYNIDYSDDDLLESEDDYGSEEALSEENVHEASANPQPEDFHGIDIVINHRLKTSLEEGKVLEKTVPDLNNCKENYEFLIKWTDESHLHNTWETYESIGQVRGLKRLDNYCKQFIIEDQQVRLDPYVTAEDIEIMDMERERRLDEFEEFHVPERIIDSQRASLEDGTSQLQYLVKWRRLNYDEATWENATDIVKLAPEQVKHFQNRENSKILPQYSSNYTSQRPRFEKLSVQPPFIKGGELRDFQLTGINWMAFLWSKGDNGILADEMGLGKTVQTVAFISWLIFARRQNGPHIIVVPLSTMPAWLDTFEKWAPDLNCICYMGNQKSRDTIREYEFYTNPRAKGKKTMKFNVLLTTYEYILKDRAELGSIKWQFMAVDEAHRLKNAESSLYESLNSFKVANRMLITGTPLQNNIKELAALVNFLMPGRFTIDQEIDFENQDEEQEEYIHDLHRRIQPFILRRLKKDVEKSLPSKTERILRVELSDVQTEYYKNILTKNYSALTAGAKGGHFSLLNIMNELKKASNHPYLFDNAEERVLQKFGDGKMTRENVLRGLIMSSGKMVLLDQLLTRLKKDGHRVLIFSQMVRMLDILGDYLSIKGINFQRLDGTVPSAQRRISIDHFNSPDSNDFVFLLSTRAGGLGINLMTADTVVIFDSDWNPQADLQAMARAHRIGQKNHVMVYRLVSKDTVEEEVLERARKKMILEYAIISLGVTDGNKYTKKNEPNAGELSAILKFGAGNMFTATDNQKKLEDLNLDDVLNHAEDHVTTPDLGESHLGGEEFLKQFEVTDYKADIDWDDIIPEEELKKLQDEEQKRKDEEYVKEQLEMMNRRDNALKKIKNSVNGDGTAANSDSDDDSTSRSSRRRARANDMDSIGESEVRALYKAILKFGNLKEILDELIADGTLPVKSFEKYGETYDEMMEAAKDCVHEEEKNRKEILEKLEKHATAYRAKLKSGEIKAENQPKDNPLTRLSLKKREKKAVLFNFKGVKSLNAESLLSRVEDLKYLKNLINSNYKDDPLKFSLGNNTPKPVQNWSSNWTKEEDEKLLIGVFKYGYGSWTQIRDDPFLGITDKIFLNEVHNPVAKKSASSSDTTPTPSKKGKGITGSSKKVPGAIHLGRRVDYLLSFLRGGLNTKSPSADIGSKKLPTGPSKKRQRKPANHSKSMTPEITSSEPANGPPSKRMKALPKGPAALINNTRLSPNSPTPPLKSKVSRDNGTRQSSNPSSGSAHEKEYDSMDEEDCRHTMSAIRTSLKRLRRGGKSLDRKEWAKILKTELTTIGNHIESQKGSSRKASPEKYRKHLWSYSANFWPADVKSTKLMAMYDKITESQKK

Chain of Protein translocase subunit SecA (Escherichia coli (strain K12)) (P10408 whole entry): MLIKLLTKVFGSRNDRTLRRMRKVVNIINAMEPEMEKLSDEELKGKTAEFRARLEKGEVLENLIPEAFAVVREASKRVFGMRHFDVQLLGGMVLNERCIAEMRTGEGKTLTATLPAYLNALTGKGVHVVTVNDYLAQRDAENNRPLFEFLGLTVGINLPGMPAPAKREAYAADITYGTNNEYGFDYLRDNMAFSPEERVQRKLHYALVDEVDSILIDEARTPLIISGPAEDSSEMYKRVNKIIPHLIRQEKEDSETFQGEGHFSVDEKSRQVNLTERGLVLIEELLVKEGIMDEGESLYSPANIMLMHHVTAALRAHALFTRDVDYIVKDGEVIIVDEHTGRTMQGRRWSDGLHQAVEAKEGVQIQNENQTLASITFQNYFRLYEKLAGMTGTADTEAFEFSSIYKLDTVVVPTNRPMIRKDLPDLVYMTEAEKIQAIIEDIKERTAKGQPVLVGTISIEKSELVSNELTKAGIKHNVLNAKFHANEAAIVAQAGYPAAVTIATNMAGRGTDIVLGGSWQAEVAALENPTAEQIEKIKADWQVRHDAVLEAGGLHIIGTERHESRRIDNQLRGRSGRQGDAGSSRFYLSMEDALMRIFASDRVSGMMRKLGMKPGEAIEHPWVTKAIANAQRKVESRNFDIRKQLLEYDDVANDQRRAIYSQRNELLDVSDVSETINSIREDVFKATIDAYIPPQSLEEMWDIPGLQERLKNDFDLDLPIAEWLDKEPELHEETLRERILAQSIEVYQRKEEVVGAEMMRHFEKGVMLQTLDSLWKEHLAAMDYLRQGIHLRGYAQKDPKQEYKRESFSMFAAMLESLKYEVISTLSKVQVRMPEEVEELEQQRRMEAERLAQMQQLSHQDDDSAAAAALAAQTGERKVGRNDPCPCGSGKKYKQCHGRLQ

SMILES	Percent Effect [1] [%]	Percent Effect [2] [%]	Percent Effect [3] [%]	Percent Effect [4] [%]	Percent Effect [5] [%]	Percent Effect [6] [%]	Percent Effect [7] [%]	Percent Effect [8] [%]	Percent Effect [9] [%]	Percent Effect [10] [%]	Percent Effect [11] [%]
CC(C)(C)c1nc(CN2CCCC2Cn2cccn2)no1 (stereo not given)	-1.54	26	-0.88	-2.85	2.81	6.41	17.7	18.5	12.6	26.8	-9.21
CC(C)(C)c1ccc(C2(C(=O)NCCS(N)(=O)=O)CC2)cc1	-3.83	10.4	1.16	8.65	3.25	-422	8.98	10.7	3.23	11.1	-4.35
CC(C)c1nnc2n1CCN(CC(=O)Nc1sccc1C#N)C2	-8.13	7.89	-4.21	-3.31	-3.83	1.08	-3.13	-0.485	-2.46	-6.17	3.89
CCc1nccn1C1CCCN(C(=O)c2cc3nc(C)ccc3o2)C1 (stereo not given)	-7.55	8.11	-3.48	4.87	-6.7	-4.81	4.87	32.4	3.45	3.7	0.188
Cc1cnn(CCC(=O)N2CCCN(c3ncccc3C#N)CC2)c1	-7.15	19	-1.68	6.67	-1.74	-0.215	9.61	-1.81	4.17	20.2	-30.4
OCCOCCN1CCCC1c1nc2cc(F)ccc2[nH]1 (stereo not given)	7.36	21.9	-1.73	-1.07	-13.1	-2.4	14.3	9.67	11.5	18.5	-1.92
CNC(=O)c1nc2c(s1)CCN(C(=O)Cc1ccc(OC)cc1)CC2	-7.69	5.41	1.22	-1.04	-1.07	-1.59	0.369	8.46	4.32	0	1.61
COCCN1CCN(CCCS(=O)(=O)c2ccccc2)CC1C (stereo not given)	-1.14	-5.41	-5.83	0.945	6.22	0.554	4.13	-19.8	4.95	1.22	-0.0339
CCOCCCn1c(NC(=O)c2cnn(C)c2)nc2ccccc21	-5.81	5.2	2.7	15	-1.69	-1.07	2.37	11.1	6.8	14.6	-2.58
Cc1noc(C)c1CN1CC2(CCN(C(=O)c3c[nH]cn3)C2)CC1=O (stereo not given)	-0.0681	13.3	-2.8	13.2	-3.48	-49.3	17.8	-2.42	2.08	17.5	-4.57
